Pf growth 96h = inhibits malaria parasite growth, 96 h; P. falciparum luciferase reporter growth, 96 h; Potency, µM (top dose mostly 28.7 µM), for inactives: at the highest dose activity change, negative = inhibition, actives largely listed as inhibitors; actives 6.9% (n = 320,000); AID 504834; note: % is set by controls: 0 for no effect and ±100 for the full control effect
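Plates of compound plus infected erythrocytes (2% hematocrit, 0.05% parasitemia final) incubate 96 hours, 37 C, 5% CO2. Detection reagent added; reduced luminescence from the parasites' luciferase reporter flags inhibition.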
Vaccinia Venus = inhibitors of vaccinia virus (Venus reporter) | Vaccinia virus Venus reporter expression, fluorescence | Potency, µM (titrated, usually from 36.5 µM), without a hit: at the top dose activity change, negative = inhibition, most hits filed as inhibitors | actives 0.46% (n = 330,000) | AID 720580; calls by dose curve; tested in A549 cells; note: % is set by controls: 0 for no effect and ±100 for the full control effect; nearly all actives have a fitted effect of over 30% in size
Vaccinia mCherry = inhibitors of vaccinia virus infection (mCherry reporter signal); Vaccinia virus mCherry reporter infection, fluorescence; Potency, µM (titrated, usually from 36.5 µM), for the others: at the top dose activity change, negative = inhibition, usual class: inhibitors; actives 0.63% (n = 310,000); AID 720579; calls by dose curve; tested in A549 cells; note: % is set by controls: 0 for no effect and ±100 for the full control effect; nearly all actives have a fitted effect of over 35% in size
Pf growth 48h = inhibits P. falciparum growth in the first generation, 48 h; Potency, µM (highest dose often 28.7 µM), without a hit: at the highest dose activity change, negative = inhibition, hits mostly inhibitors; actives 5.9% (n = 310,000); P. falciparum luciferase growth in erythrocytes, 48 h; AID 504832; note: % is set by controls: 0 for no effect and ±100 for the full control effect
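Read-out is firefly luciferase luminescence from an integrated reporter in P. falciparum, so falling signal marks reduced parasite growth. Infected erythrocytes were at 2% hematocrit and 0.1% parasitemia (final) in Albumax-supplemented RPMI 1640.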
HCV inhibitor = inhibitors of hepatitis C virus infection; Huh7.5.1 HCVcc-Cre infection, luciferase reporter, 44 h; Potency, µM (series often up to 41.8 µM), without a hit: top-dose activity change, negative = inhibition, usual class: inhibitors; actives 3.4% (n = 340,000); note: % is set by controls: 0 for no effect and ±100 for the full control effect
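Infectious HCVcc-Cre (~0.5 moi) was added to cells just after compound, with cells seeded 4 h earlier at 1,000 per well. Luciferase activity after 44 h culture reported infection; substrate was incubated 15 min at room temperature before reading.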
NS1 inh = influenza NS1 inhibition | actives 0.4% (n = 270,000) | Potency, µM (top dose mostly 46.1 µM), without a hit: at the highest dose activity, positive = more growth | AID 2326; calls by dose curve; note: actives are rising curves; nearly all actives have a fitted effect of over 50% in size
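Recovery from NS1-induced slow growth read by OD600 in budding yeast switched to galactose assay medium (pH 6.0, -URA) at 1:100 dilution. Compound 23 nl per well; the matching strain lacking NS1 serves as control.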
The depositor's hits bear a star; i = inactive; ? = inconclusive; nt = no result given; ! = a repeat was not active; [ ] = remark or other dose. Rows were chosen to be rich in hits. Some 11% of all compounds tested hit in one or more screens of this group. Unless noted, calls come from the whole dose curve; as a rule, active = well fitted inhibition curve with a large enough effect; inconclusive = small, poorly fitted or top-dose-only effect, or another doubt; inactive = no such curve, though single readings can be large or run the other way. Potency is the fitted concentration of half-maximal effect.

SMILES	Pf growth 96h	Vaccinia Venus	Vaccinia mCherry	Pf growth 48h	HCV inhibitor	NS1 inh
Cc1ccc(CN2CCC(C(=O)Nc3cccc(-c4cccc(F)c4)c3)CC2)o1	4.7µM*	nt	nt	28%	?	-5%
CC(=O)N1c2c(cc(Br)cc2S(=O)(=O)N2CCN(c3cc(C)ccc3C)CC2)CC1C (stereo not given)	nt	0%	-3%	nt	nt	nt
O=C(Nc1c(C(=O)NCc2ccco2)cnn1-c1ccccc1)c1cccc(F)c1	-7%	nt	nt	-12%	-5%	-3%
CCN(CC)c1ccc(/C=N/N2CCN(c3ccccc3OC)CC2)cc1	39%	nt	nt	13%	0%	21%
COc1ccc(OCC(=O)N2CCN(C3CCC(c4ccccc4)CC3)CC2)cc1 (stereo not given)	?	-23%	-4%	11%	?	-13%
CCN(CC)C(=O)C1CCCN(c2ncnc3onc(C)c23)C1 (stereo not given)	nt	-12%	-14%	nt	nt	nt
Cc1csc(SCC(=O)c2ccc(S(=O)(=O)N3CCOCC3)cc2)n1	10µM*	nt	nt	?	-5%	0%
O=C(Nc1cccc(Cl)c1)C1COc2ccccc2O1 (stereo not given)	1.7µM*	nt	nt	-2%	18%	-17%
O=C(CSc1ccccc1)N1CCN(S(=O)(=O)c2cccs2)CC1	?	-23%	-7%	18%	1%	-14%
COC(=O)c1ccc(NC(=O)C2CCCN(S(C)(=O)=O)C2)cc1 (stereo not given)	64%	-16%	-13%	-4%	10%	nt
CNC(=S)N(CCc1ccc(OC)c(OC)c1)Cc1cc2c(C)cc(C)cc2[nH]c1=O	12µM*	7%	i	?	0%	11%
CCOC(=O)c1c(NC(=O)CSc2c[nH]c3ccccc23)sc2c1CCCC2	-91%	-25%	?	-4%	11µM*	-5%
Cc1ccc2nc(/N=C(\N)NC(=O)N3c4ccccc4Sc4ccccc43)nc(C)c2c1	354%	-8%	i	-18%	?	-8%
Cc1ccc2[nH]c(=O)c(CN(Cc3ccco3)S(=O)(=O)c3c(C)ccc4nsnc34)cc2c1	10%	-22%	-2%	-8%	7.1µM*!	-2%
C[N+]1(CC2COC(c3ccccc3)(C3CCCCC3)O2)CCCCC1 (stereo not given)	5.9µM*	nt	nt	1.1µM*	nt	nt
C=CCN1C(=O)C(Cc2ccc(F)cc2)S/C1=N/N=C/c1cccs1 (stereo not given)	nt	-6%	nt	0%	16%	8%
CCN(CC)S(=O)(=O)c1ccc(C(=O)Nc2ccc(C(F)(F)F)n(C)c2=O)cc1	-9%	0%	-9%	-8%	?	-1%
Cc1ccc(NC(=O)CCn2cccc2)cc1F	nt	nt	nt	nt	-3%	-4%
O=C1NC(=O)C(CC(=O)N(Cc2ccco2)C2(C(=O)NC3CCCCC3)CCCCC2)N1 (stereo not given)	47%	-3%	-12%	0%	?	4%
COc1ccc(NC(=O)C2CCN(S(=O)(=O)c3ccc(C)cc3)CC2)cc1OC	5.2µM*	nt	nt	-11%	-9%	1%
CCOC(=O)C1(Cc2ccccc2)CCN(Cc2csc(C(C)=O)c2)CC1	?	-13%	-3%	?	?	2%
C#CCOCCOCCOCCNc1nc(N2CCN(C(=O)[C@H](CCC(=O)O)n3cc(C(N)CO)nn3)CC2)nc(N2CCN(C(=O)[C@H](Cc3ccc(O)cc3)n3cc(C(N)CC(C)C)nn3)CC2)n1 (stereo not given in full)	44%	nt	nt	44%	nt	5%
NC(=O)c1ccc(NC(=O)CN2CCN(Cc3ccccc3)CC2)cc1	31%	nt	nt	16%	12%	-3%
Cc1ccc(C(=O)N/N=c2\oc3ccccc3cc2C(N)=O)cc1	17%	nt	nt	12%	-10%	-1%
C=C1SC(=Nc2c(C)cccc2Cl)N(C(=O)c2sc3ccccc3c2Cl)C12CCCCC2	1.9µM*	-16%	-3%	?	-5%	4%
SMILES	Pf growth 96h	Vaccinia Venus	Vaccinia mCherry	Pf growth 48h	HCV inhibitor	NS1 inh
CC[n+]1c(/C=C/N(C)c2ccccc2)oc2ccc(F)cc21	?	-17%	-26%	2.9µM*	?	3%
CCOC(=O)C1(Cc2ccc(Cl)cc2)CCN(C(C)Cc2ccc(O)c(OC)c2)CC1 (stereo not given)	?	nt	nt	?	10µM*	19%
Cc1ccc(C(=O)Nc2ccc(S(=O)(=O)N3CCc4ccccc43)cc2)o1	nt	nt	nt	?	?	-48%
O=C(CN1C(=O)C2C3C=CC(C3)C2C1=O)NC1CCCc2ccccc21 (stereo not given)	45%	-10%	-9%	1%	8%	4%
COc1ccc(CNC(=O)c2c(C)oc3c2C(=O)c2ccccc2C3=O)cc1	3.3µM*	8.9µM*	7.1µM*	?	4%[8.37 µM]	-16%
CC(=O)N1c2ccccc2C(=O)OC1c1cccnc1 (stereo not given)	33%	-12%	nt	?	1%	2%
CC(Sc1nn(-c2ccc(F)cc2)c(=S)s1)C(=O)c1c(N)n(C)c(=O)n(C)c1=O (stereo not given)	?	-22%	?	?	?	nt
COc1ccc2oc(C(=O)c3ccccc3)c(NC(=O)CN3CCN(C)CC3)c2c1	-13%	-10%	-19%	?	1%	-46%
COc1ccc(CC2(CO)CCN(Cc3cccnc3)CC2)cc1	-18%	3%	-3%	10µM*	5%	4%
O=C(O)c1ccc2c(=O)[nH]c(CN3CCOCC3)nc2c1	nt	-7%	i	4%	13%	2%
O=[N+]([O-])c1cccc(Cl)c1NCCNS(=O)(=O)c1ccccc1	-6%	?	?	-23%	-5%	-80%
COC(=O)C(C)Sc1nc(NCc2ccccc2)nc(N(C)C)n1 (stereo not given)	-20%	-10%	i	-19%	3.2µM*	nt
CCOc1ccc(NC(=S)N=Nc2c(O)[nH]c3ccccc23)cc1	1.7µM*	-16%	-20%	?	13µM*	nt
Cc1cc(C)c(S(=O)(=O)N(C)CC(=O)NCCN2CCOCC2)c(C)c1	-11%	-14%	-15%	43%	12%	12%
O=S(=O)(Nc1ccc2c(c1)nc1n2CCN(Cc2ccccc2)C1)c1ccc(F)cc1	-16%	nt	nt	12µM*	?	15%
Cc1cc(C(F)F)n2nc(C(=O)NCc3ccccc3F)nc2n1	30%	-9%	nt	2%	?	3%
CCOC(=O)c1c(NC(=O)Cc2cccs2)sc(C)c1C	nt	-5%	-2%	-2%	35µM*	-5%
Nc1nc(SCc2ccccc2[N+](=O)[O-])c2ncn(Cc3ccccc3)c2n1	nt	-24%	?	nt	11µM*	nt
Nc1[nH]c(C(=O)c2ccccc2)c(-c2cccnc2)c1C(=O)NCCc1ccc(Cl)cc1Cl	nt	-5%	i	nt	nt	nt
COc1ccccc1Nc1ccc(Nc2ccccc2OC)nn1	?	-18%	-29%	82%	-3%	-3%

Screening data: PubChem BioAssay, National Center for Advancing Translational Sciences (NCATS)
